# From PubChem BioAssay
# Hits are enriched below; roughly 5.9% of the tested compounds scored in any of these assays.
# rTrxR1 inhibitor = qHTS Assay for Inhibitors of Mammalian Selenoprotein Thioredoxin Reductase 1 (TrxR1): qHTS; Thioredoxin reductase 1, cytoplasmic (Rattus norvegicus), O89049; recombinant rTrxR1, NADPH fluorescence consumption, selenite substrate; Potency, µM (top dose mostly 114 µM), for the others: at the highest dose activity change, negative = inhibition, hits mostly inhibitors; 390,000 compounds, 1% hits; also: potency is read from the fitted curve at half-maximal effect; nearly all actives have a fitted effect of over 65% in size
# Target sequence (O89049 whole entry, looked up): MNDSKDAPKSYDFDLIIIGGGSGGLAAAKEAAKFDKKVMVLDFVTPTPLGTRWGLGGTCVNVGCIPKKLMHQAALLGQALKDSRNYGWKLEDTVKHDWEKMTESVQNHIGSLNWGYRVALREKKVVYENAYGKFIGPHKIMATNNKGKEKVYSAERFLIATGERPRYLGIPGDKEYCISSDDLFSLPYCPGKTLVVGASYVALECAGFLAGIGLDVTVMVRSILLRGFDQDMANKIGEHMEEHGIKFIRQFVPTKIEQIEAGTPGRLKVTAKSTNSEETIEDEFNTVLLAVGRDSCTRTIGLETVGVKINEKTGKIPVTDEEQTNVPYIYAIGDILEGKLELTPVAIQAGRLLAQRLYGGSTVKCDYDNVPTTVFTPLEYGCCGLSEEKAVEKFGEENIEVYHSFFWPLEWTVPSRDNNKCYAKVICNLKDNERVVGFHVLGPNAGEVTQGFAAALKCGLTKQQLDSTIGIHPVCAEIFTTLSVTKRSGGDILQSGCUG
#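 Rat TrxR1 (90 nM in the dispensed reagent) was pre-reduced with 400 uM NADPH for 5 min at room temperature, then incubated with compound for 15 min. After 400 uM selenite was added, NADPH fluorescence (Ex 340/Em 450 nm) was followed for 8 min.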
# FBPA coupling cs = qHTS Assay for Inhibitors of Fructose-1,6-bisphosphate Aldolase from Giardia Lamblia: Coupling assay counterscreen; coupling enzyme system counterscreen, AmpLite Red fluorescence; 290,000 compounds, 0.67% hits; AID 2472, 2010; activity change, negative = inhibition, % at 58.2 µM, hits read low; in the data active = activity change below about -30%
#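 Coupling enzymes only (glyceraldehyde-3-phosphate) + compound, at 57.5 uM final, 10 min RT; add substrate/coupling/AmpLite Red mix, 20 min RT; fluorescence ex 525/em 598 nm. Actives flag coupling-system interference.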
# RORgamma inh = qHTS for inhibitors of ROR gamma transcriptional activity; 310,000 compounds, 5.4% hits; AID 2551, 2010; Potency, µM (series often up to 53.6 µM), for the others: at the top dose activity change, negative = inhibition, most hits filed as inhibitors; Drosophila S2 Gal4-RORgamma UAS-luciferase reporter, 20 h; Nuclear receptor ROR-gamma (Mus musculus), P51450; also: potency is read from the fitted curve at half-maximal effect; nearly all actives have a fitted effect of over 60% in size
#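 Luciferase reporter read in Schneider cells carrying Gal4-RORγ (mouse) and UAS-Photinus luciferase; cells given compound 1 h before 700 uM copper sulfate induction, then incubated 20 h at ambient temperature.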
# VP16 counter = VP16 counterscreen qHTS for inhibitors of ROR gamma transcriptional activity | 310,000 compounds, 3.5% hits | Potency, µM (series often up to 53.6 µM), for inactives: at the top dose activity, negative = inhibition, hits mostly inhibitors | Drosophila S2 Gal4-VP16 UAS-luciferase, luminescence, 20 h | AID 2546, 2010;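 also: Gal4-VP16 expression switched on by copper sulfate through the metallothionein promoter; potency is read from the fitted curve at half-maximal effect; nearly all actives have a fitted effect of over 50% in size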
# TrxR1 substrate = qHTS Assay for Substrates of Mammalian Selenoprotein Thioredoxin Reductase 1 (TrxR1): qHTS | AID 588456, 2011 | purified TrxR1 substrate turnover, NADPH consumption readout | Potency, µM (titrated, usually from 114 µM), for inactives: top-dose activity change, negative = substrate turnover | 390,000 compounds, 0.01% hits | Thioredoxin reductase 1, cytoplasmic (Rattus norvegicus), O89049; also: potency is read from the fitted curve at half-maximal effect; nearly all actives have a fitted effect of over 50% in size
#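 Rat TrxR1, dispensed at 90 nM, was prereduced with 400 uM NADPH (final) for 5 min at ~22 deg C, then incubated with compound 15 min before 400 uM selenite. A first-read NADPH fluorescence drop versus no-compound background flagged substrates.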
# GALK inh = qHTS Assay for Inhibitors of Human Galactokinase (GALK) | P51570 | Potency, µM (doses to about 57.5 µM), for inactives: at the highest dose activity change, negative = inhibition, actives largely listed as inhibitors | Purified GALK, Kinase-Glo residual ATP luminescence | 270,000 compounds, 0.007% hits; also: potency is read from the fitted curve at half-maximal effect
#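 Luminescence from leftover ATP (Ultra-Glo luciferase/luciferin) served as read-out after a 1 h room-temperature reaction of 5 nM GALK with 35 uM ATP and 100 uM galactose.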
# An asterisk follows results filed as active; ? = inconclusive; / = not tested or not shown; [ ] = dose if it differs, or a comment. Unless noted, calls follow the shape of the dose curve; as a rule, active = well fitted curve in the direction sought with a large enough effect; inconclusive = small, poorly fitted or top-dose-only effect, or another doubt; inactive = no such curve, though single readings can be large; an effect the other way counts as inactive or inconclusive. % is scaled to controls: 0 for no effect and ±100 for the full control effect.
SMILES,rTrxR1 inhibitor,FBPA coupling cs,RORgamma inh,VP16 counter,TrxR1 substrate,GALK inh
CCOc1ccc(NC(=O)CN(C)C(=O)CSC(C)C(=O)Nc2cc(C)on2)cc1OCC (stereo unspecified),13.7%,/,0.9%,3.8%,7.4%,8.4%
Fc1ccc(Br)cc1C1C=C(c2ccc(Br)cc2)Nc2ncnn21 (stereo unspecified),-35.8%,-0.6,6.31µM*,?,18.2%,-2.9%
CCN(CC)c1nc(-c2ccccn2)nc(-c2ccccc2)c1C#N,-1.5%[57.1 µM],5.1,1µM*,5.01µM*,-5.1%[57.1 µM],8.3%
Oc1cccc(/C=N/n2c(C3CCCCC3)n[nH]c2=S)c1,-19.9%[57.1 µM],0.0,?,-3.6%,6.7%[57.1 µM],/
Cc1cccnc1NC(=O)c1ccc(OCC2CCCO2)cc1 (stereo unspecified),10.6%,/,/,/,-1.9%,/
CC[C@@]1(c2ccccc2)C(=O)N(C(=O)OC)N1C(=O)OC,1.26µM*,-0.5,-36.2%,?,2.8%,/
O=C(CCN1C(=O)/C(=C\c2ccccc2)SC1=S)Nc1ccc(C(=O)O)cc1,1.6%,8.0,-13.9%,26.3%,-4.5%,-8.6%
COc1ccc(C(=O)/C=C/c2ccc(O)cc2)c(O)c1CC=C(C)C,24.9%,0.2,3.98µM*,7.94µM*,-5.9%,/
Cc1ccc(-c2csc(N3C(=N)SCC3=O)n2)cc1,0.1%,-0.8,-26.9%,-20.8%,3.6%,0.4%
Fc1ccc(N=c2ssnc2Cl)c(F)c1,-9.1%[57.1 µM],1.5,?,?,-3.7%[57.1 µM],5.1%
Cc1ccc(NC(=O)Cn2c(CCC(=O)O)ccc2-c2cccs2)cc1Cl,?,8.9,-11.9%,-24.7%,-5.1%,-2.2%
Nc1ccc(-c2nc3c(Cl)c(N)ccc3[nH]2)cc1,79.4µM*,1.3,-18.0%,-9.2%,984.8%,-0.2%
C/C(CC(=O)Nc1ccc(C)c(Cl)c1)=N\NC(=O)c1ccncc1,-50.9%,0.8,?,22.0%,-1.0%[57.1 µM],1.0%
COc1cc2[nH]c3c(Cl)ncnc3c2cc1OC,-2.5%,-42.8*,-3.4%,-20.0%,-4.7%,2.3%
CCC(=O)Nc1cc2nn(-c3ccc(OC)cc3)nc2cc1C,29.8%,4.2,?,?,53.1%,-0.8%
COc1cc(C/C=C\c2ccccc2)c(OC)cc1O,/,-46.8*,?,?,/,/
Cc1ncc(CO)c(/C=N/NC(=O)c2ccc(O)cc2)c1O,-0.3%,0.3,10µM*,?,107.0%,-0.6%
N#CC(C#N)=C(Nc1ccc(F)cc1)SCc1cccc(Br)c1,-10.7%,-0.8,?,7.94µM*,-12.2%,-8.4%
COc1cccc(NC(=O)CC2C(=O)OCCN2Cc2ccccc2)c1 (stereo unspecified),0.0%,/,/,/,4.0%,/
COc1cccc(OCCNC(=O)CSc2ccc(C(F)(F)F)cc2[N+](=O)[O-])c1,-21.9%,-0.4,8.3%,3.55µM*,-10.3%,/
